Compound activity: PubChem, Broad Institute
This is a sample that favours compounds with a hit; in the whole collection about 2.8% have one here.
PAX8 inh HTS = PAX8 transcriptional activity inhibition; RMG-I TPO-luciferase reporter, SteadyGlo, 24 h; inhibition, % at 12.6 µM; 360,000 tested, 1.2% active; AID 652154;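 active means mean replicate inhibition at least 60% with every replicate also reaching 60%; inconclusive means only one of the two criteria is met; inactive means mean below 60% and not all replicates reaching 60%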;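 further: luciferase light reporting Pax8 driven TPO promoter activity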
LMP1 NFkB inh = Epstein-Barr LMP1 NF-kappaB reporter inhibition | AID 504558 | inhibition, % at 12.5 µM | 350,000 tested, 0.69% active | LMP1-induced NF-kappaB luciferase reporter cells, luminescence; in the data active means inhibition above about 41%; inconclusive means no clear call, values can overlap the other calls
Shn3 3UTR inh = inhibitors of Schnurri-3 3'UTR reporter in osteoblasts. Clone20 osteoblast Shn3 3'UTR firefly luciferase, 24 h. inhibition, % at 12.5 µM. 360,000 tested, 0.52% active;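 active means mean inhibition of at least 75% with every replicate also reaching 75%; inconclusive means mean inhibition at least 75% but some replicate below; inactive means mean inhibition below 75%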
NSD2 inh = NSD2 (human) methyltransferase inhibition | NSD2 peptide methylation, AlphaScreen, 120 min | inhibition, % at 12.5 µM | 310,000 tested, 0.54% active | AID 743445; in the data active means inhibition above about 50%
Env fusion inh = HIV envelope-mediated fusion inhibition; 360,000 tested, 1.1% active; HeLa-JRFL Env/CEM21 cell fusion, luciferase; inhibition, % at 12.3 µM;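 active means mean replicate inhibition score of at least 50 and every replicate individually at or above 50; inconclusive means only one of the two criteria met; inactive means mean below 50 and not all replicates reaching 50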
N-glyco inh = N-linked glycosylation inhibition | D54 ERlucT glycosylation luciferase reporter, 24 h; percent of 100 nM tunicamycin response | reporter increase, % at 12.5 µM | 360,000 tested, 0.23% active | AID 588692;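 active means mean luciferase reporter signal, scaled so untreated is 0 and the glycosylation-blocking control 100, at or above a set limit in every replicate; inconclusive means mean reaches the limit but not every replicate does; inactive means mean below the limit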;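 further: luciferase carries N-glycosylation sites so blocking glycosylation raises the light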
Numbers stand for hits; 0 = inactive; ? = inconclusive; - = not tested or not shown; ! = repeats disagree; [ ] = another dose, or the depositor's remark.

SMILES	PAX8 inh HTS	LMP1 NFkB inh	Shn3 3UTR inh	NSD2 inh	Env fusion inh	N-glyco inh
C[C@H](CO)N1C[C@H](C)[C@H](CN(C)S(=O)(=O)c2ccccc2)Oc2ncc(/C=C/c3ccccc3)cc2C1=O	-	-	-	-	74[16.7 µM]	-
COc1ccc(C=C2OC(=O)C(C(C)=O)=C2O)cc1	0	51	0	0	0	0
CCCC(=O)Nc1ccc2c(c1)OC[C@H](C)N(C(=O)CN(C)C)C[C@@H](C)[C@H](OC)CN(C)C2=O	0	-	-	-	58[16.7 µM]	-
O=C(C[C@@H]1C[C@@H]2c3cc(NS(=O)(=O)c4ccccc4)ccc3O[C@@H]2[C@H](CO)O1)NCC1CC1	0	-	-	-	0	-
C[C@H]1CN([C@@H](C)CO)C(=O)Cc2cc(NC(=O)CCCCCC(=O)Nc3ccccc3N)ccc2O[C@@H]1CN(C)C(=O)Nc1ccc(F)cc1	0	-	-	-	-	-
CCOC(=O)Cn1c(S(=O)(=O)Cc2cccc(F)c2)nc(-c2ccccc2)c1-c1ccccc1	-	0	0	0	87	0
Cc1noc(C)c1S(=O)(=O)N(C)C[C@@H]1OCc2ccccc2-c2c(n(C)c3ccccc23)C(=O)N([C@@H](C)CO)C[C@@H]1C	0	-	-	-	0	-
C[C@@H]1CCCCO[C@@H](CN(C)Cc2ccncc2)[C@H](C)CN([C@H](C)CO)C(=O)c2cc(NC(=O)CCCN(C)C)ccc2O1	0	-	-	-	0	-
C=CCOC(=O)C1=C(C)NC(SCC(=O)Nc2ccc(C)c(Cl)c2)=C(C#N)C1c1ccco1 (stereo not drawn)	0	0	0	0	55	0
CCOc1ccc(OCC(=O)Nc2nccs2)cc1	-	42.9	0	0	-	0
CCCCC(=O)NC(c1ccccc1)c1ccc2cccnc2c1O (stereo not drawn)	87	48	93	0	0	0
COc1ccc(CCN2C(=O)c3ccccc3C2c2nnnn2-c2c(C)cccc2C)cc1OC (stereo not drawn)	0	-	-	-	0	-
COc1cc(-c2cnc3c(NC(C)=O)cc(-c4ccccc4CN(C)C)cn23)cc(OC)c1OC	0	-	0	0	0	40.1
CCN(CC)S(=O)(=O)c1cc(NC(=O)C2CCN(c3ncnc4sc(C)c(C)c34)CC2)ccc1Cl	71.8	0	89.0	0	0	0
O=[N+]([O-])c1ccc(Cl)c(S(=O)(=O)NCC2CCCO2)c1 (stereo not drawn)	0	47.8	0	0	0	0
O=C(c1ccccc1)c1nn(-c2ccccc2)c(=O)cc1C(F)(F)F	-	0	0	0	-	0
COc1ccc([N+](=O)[O-])c(S(=O)(=O)c2ccc(Cl)cc2)n1	82.1	61.9	94.2	0	0	0
O=C1CN(C(=O)c2c(F)cccc2F)C(c2ccccc2)c2cc(Br)ccc2N1 (stereo not drawn)	0	0	0	0	0	0
Cc1ccc(S(=O)(=O)N(C)C[C@@H]2Oc3cc(C#Cc4ccncc4)ccc3S(=O)(=O)N([C@H](C)CO)C[C@@H]2C)cc1	78	-	-	-	-	-
CO[C@@H]1CN(C)C(=O)c2ccc(NC(=O)C3CCC3)cc2OC[C@@H](C)N(C)C[C@@H]1C	0	-	-	-	-	-
CCCCN(Cc1ccccc1)S(=O)(=O)c1cc(Br)cc2c1N(C(C)=O)C(C)C2 (stereo not drawn)	-	0	0	0	63.1	0
CCOC(=O)Cn1c(S(=O)(=O)Cc2ccc(F)cc2)nc(-c2ccccc2)c1-c1ccccc1	-	0	0	0	0	0
CCCN(C(=O)Cn1ncc2c(=O)oc3ccccc3c21)c1cccc(C)c1	0	0	0	0	0	0
Cc1cc(NCCCCO)n2c(nc3ccccc32)c1C#N	-	0	0	0	0	0
CC(NNC(=S)N1CCCCCC1)c1ccc2ccccc2n1 (stereo not drawn)	81	-	0	0	69	0
SMILES	PAX8 inh HTS	LMP1 NFkB inh	Shn3 3UTR inh	NSD2 inh	Env fusion inh	N-glyco inh
CC(=O)c1c(O)cc2c3c1OC(C)(C)C1CCC(C)(CC31)O2 (stereo not drawn)	0	0	0	0	69	0
CC(C)CCSc1nc(N)c(C#N)cc1C#N	-	0	0	0	82	0
COc1cc(-c2nc(-c3ccccc3)c(-c3cccs3)[nH]2)cc(OC)c1O	0	0	0	0	0	0
COc1cc(C2C(C#N)=C(N)Oc3cc4c(cc32)OCO4)cc(OC)c1OC (stereo not drawn)	96.1	0	0	0	0	?
COc1cc(C(=O)N/N=C/c2sccc2C)cc(OC)c1OC	80.6	0	0	0	0	0
O=C(Nc1nncs1)C1c2ccccc2Oc2ccccc21	-	0	0	0	59	0
C[C@@H]1CN([C@H](C)CO)C(=O)c2ccccc2-c2ccccc2CO[C@H]1CN(C)S(=O)(=O)c1ccc(Cl)cc1	0	-	-	-	0	-
COc1cc(-c2noc(C)c2-c2ccc(N(C)C)nc2)cc(OC)c1OC	74	0	0	-	0	?
COc1ccc(CN(C)C[C@@H]2OCCCC[C@H](C)Oc3ccc(NS(=O)(=O)c4c(C)noc4C)cc3C(=O)N([C@H](C)CO)C[C@H]2C)cc1	0	-	-	-	-	-
COc1ccc(S(=O)(=O)Nc2ccc3c(c2)C(=O)N([C@@H](C)CO)C[C@@H](C)[C@H](CN(C)Cc2ccncc2)OCCCC[C@H](C)O3)cc1	0	-	-	-	0	-
O=C(Nc1cc(C(=O)N2CCCC2)ccc1N1CCCC1)c1ccccc1F	-	50.6	0	0	0	0
COc1cccc(Nc2nc(-c3sc(NC(=O)c4ccco4)nc3C)cs2)c1	0	0	0	-	66.2	0
COc1cc2ccnc(Cc3cccc(OC)c3OC)c2cc1OC	0	0	86	0	0	0
CCCNC(=O)N1[C@@H](C#N)[C@H](c2ccc(-c3cccnc3)cc2)[C@@H]1CO	0	-	-	-	0	-
Cc1noc(/C=C/c2ccco2)c1S(=O)(=O)N1CCC(C(=O)N(C)Cc2ccccc2)CC1	-	0	0	0	0	0
Cc1cccc(N(C)S(=O)(=O)c2ccc(-c3cnc(C4CC4)o3)cc2)c1	98.9	0	0	0	0	0
NC(=O)C1CCN(C2=C(Cl)C(=O)c3ccccc3C2=O)CC1	-	78	98	88	0	78
Cn1c(=O)n(C)c2cc(NC(=O)c3ccccc3)ccc21	0	0	0	0	0	0
C[C@@H]1CCCCO[C@@H](CN(C)C(=O)Nc2ccc(C(F)(F)F)cc2)[C@H](C)CN([C@@H](C)CO)C(=O)c2cc(NS(=O)(=O)c3ccc(Cl)cc3)ccc2O1	69.0	-	-	-	0	-
c1ccc2c(c1)oc1c(N3CCOCC3)ncnc12	-	0	0	0	-	0
COc1ccc2c3c(n(C)c2c1)[C@@H](CO)N(Cc1cc(F)ccc1F)CC31CCN(C(=O)C2CC2)CC1	0	-	-	-	-	-
N#Cc1ccc(S(=O)(=O)N2CCCN(c3nc4ccc(Cl)cc4s3)CC2)cc1	0	0	0	0	55	0
